In the library only some 12% were active in any assay of this set; here they are far more common.
JMJD2A Tudor inh = JMJD2A Tudor domain (human) inhibition; O75164; AlphaScreen JMJD2A-Tudor / H3K4me3 peptide binding; Potency, µM (series often up to 114 µM), for the others: top-dose activity change, negative = inhibition, most hits filed as inhibitors; 390,000 tested, 4.4% active; AID 504339; note: % is set by controls: 0 for no effect and ±100 for the full control effect; nearly all actives have a fitted effect of over 50% in size
BAZ2B inh = blocks human BAZ2B; Q9UIF8; AlphaScreen BAZ2B-H3K14Ac peptide displacement; Potency, µM (top dose mostly 114 µM), without a hit: at the top dose activity change, negative = inhibition, actives largely listed as inhibitors; 360,000 tested, 4.4% active; AID 504333; note: % is set by controls: 0 for no effect and ±100 for the full control effect; nearly all actives have a fitted effect of over 60% in size
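BAZ2B (50 nM) with biotin-H3(5-23)K14Ac peptide (50 nM) in PBS pH 7.4, 0.01% Tween-20, preformed 30 min, then compound 30 min at room temperature; top concentration 110uM. AlphaScreen streptavidin donor/nickel chelate acceptor beads (10 ug/mL final), 20 min dark, signal read.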
G9a block = inhibitors of human histone lysine methyltransferase G9a | 350,000 tested, 8.8% active | Q96KQ7 | Potency, µM (doses to about 102 µM), without a hit: top-dose activity, negative = inhibition, hits mostly inhibitors | G9a H3K9 monomethylation, AlphaScreen, 2 h; note: % is set by controls: 0 for no effect and ±100 for the full control effect; nearly all actives have a fitted effect of over 75% in size
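Compounds were preincubated with 20 nM G9a for 15 min, after which biotinylated H3K9 peptide (500 nM) and SAM (20 uM) started a 2 h room-temperature reaction. Monomethylated product was quantified by antibody-based AlphaScreen chemiluminescence.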
PLK1 PBD inh = blocks phosphopeptide binding to human PLK1 polo-box domain; P53350; Plk1 PBD binding of FITC phosphopeptide, fluorescence polarization; Potency, µM, without a hit: max response, negative = inhibition, usual class: inhibitors; 360,000 tested, 2.8% active; AID 720504; note: series mostly up to about 57 µM; % is set by controls: 0 for no effect and ±100 for the full control effect; nearly all actives have a fitted effect of over 65% in size
HP1b chromo inh = HP1-beta chromodomain-methylated histone interaction inhibition. P83916. AlphaScreen HP1-beta / biotin-H3K9me3 peptide binding. Potency, µM (series often up to 114 µM), for inactives: top-dose activity change, negative = inhibition, hits mostly inhibitors. 390,000 tested, 0.56% active; note: nearly all actives have a fitted effect of over 70% in size
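AlphaScreen: HP1-beta (50 nM) preformed 30 min with biotin-H3(1-18)K9me3 peptide (50 nM) in PBS pH 7.4, 0.01% Tween-20. Compound added for 30 min at RT, then streptavidin donor/nickel chelate acceptor beads (10 ug/mL) for 30 min.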
Sfp PPTase inh = blocks B. subtilis Sfp PPTase activity | Biochemical Sfp PPTase activity, qHTS | AID 1490 | 310,000 tested, 3.5% active | Potency, µM, for inactives: largest response in the series, negative = inhibition, most hits filed as inhibitors;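 note: the enzyme is Sfp with the accession as filed and its product quenches rhodamine fluorescence; 0% = enzyme reaction without inhibitor and -100% = no enzyme wells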
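With Hepes-Na pH 7.6 buffer containing 10 mM MgCl2, Sfp (15 nM) modified BHQ-2-YbbR (12.5 uM) using rhodamine-CoA (5 uM). Two reads 30 minutes apart at 525/598 nm yielded each well's rate.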
Starred values were filed as active, the others as inactive; i = inactive; ? = inconclusive; . = no result shown; [ ] = another dose, or the depositor's remark. Calls come from the whole dose curve; as a rule, active = well fitted curve in the direction sought with a large enough effect; inconclusive = small, poorly fitted or top-dose-only effect, or another doubt; inactive = no such curve, though single readings can be large; an effect the other way counts as inactive or inconclusive. Potency is the fitted concentration of half-maximal effect.

SMILES	JMJD2A Tudor inh	BAZ2B inh	G9a block	PLK1 PBD inh	HP1b chromo inh	Sfp PPTase inh
CCCNc1ncnc2[nH]ncc12	-18%	.	.	-2%	-17%	.
Cc1nc(CCNC(=O)c2cc(COc3ccc(F)cc3Cl)on2)sc1C	-11%	-30%	.	-14%	19%	40µM*
Cc1ccc(N(CC(=O)Nc2ccc(F)cc2F)S(=O)(=O)c2cccs2)cc1	-14%	.	-3%[59 µM]	.	43%	.
O=C(NCc1ccco1)C1CCCN1C(=O)Nc1ccc(Cl)cc1 (stereo unspecified)	14µM*	.	2%	12µM*	-4%	19%
CCOc1ccc(S(=O)(=O)N2CCN(Cc3ccc4c(c3)OCO4)CC2)cc1C	-7%	-11%	-8%	0%	43%	12%
NS(=O)(=O)c1ccc(NC2=CC(c3ccc([N+](=O)[O-])cc3)N(c3ccc(S(N)(=O)=O)cc3)C2=O)cc1 (stereo unspecified)	-32%	?	22µM*	-20%	2%	11µM*
NC(=O)COC(=O)c1ccc(S(=O)(=O)NCc2ccco2)cc1	?	?	?	-10%	-14%	7%
COc1ccc(C(C(=O)NCc2ccccc2)N(Cc2cccnc2)C(=O)c2snc(C(N)=O)c2N)cc1OC (stereo unspecified)	-11%	-8%	-4%	-10%	33%	15%
CC(C)N(C(=O)Cn1c(=O)oc2ccccc21)c1ccccc1	-6%	14%[57.1 µM]	.	-4%	55%	4%
CCn1c2ccccc2c2cc(NC(=O)c3ccc(Br)o3)ccc21	20µM*	?	11µM*	?	?	11µM*
CCCCCCCCCCCCCCCC[N+](C)(C)Cc1ccccc1	.	.	-38%[12.7 µM]	.	.	45µM*
Cc1ccc(-c2cc(-c3ccc(C)o3)nc(N)c2C#N)cc1	32µM*	71µM*	2µM*	13µM*	?	13µM*
COc1ccc(C(=O)C[n+]2cc(Br)cc3ccccc32)cc1[N+](=O)[O-]	79µM*	-27%	35µM*	?	31%	4%
COc1ccccc1NC(=S)N(Cc1ccco1)Cc1cc2ccc(C)c(C)c2[nH]c1=O	-32%	-5%	9%[59 µM]	-5%	7%	50µM*
Cc1ccc(S(=O)(=O)NNC(=O)c2ccc(O)cc2)cc1	2%	-18%	?	3%	22%	?
CCOc1cc(/C=N/NC(=O)Cc2ccc(C(F)(F)F)cc2[N+](=O)[O-])ccc1O	3%	-9%	?	-8%	13%	20%
Cc1ccc2nc3c(cc2c1)c(C)nn3-c1ccccc1	476%	416%	i	4%	i	-8%
O=C(Cc1nc2ccccc2[nH]1)c1ccc(Cl)cc1	-19%	-3%	4%	-4%	18%	16%
CN1CCN(C(=O)CSc2nnc(COc3ccccc3)o2)CC1	-6%	-2%	40µM*	?	15%	-16%
COCCCNC(=O)CSc1nc(-c2cccc(F)c2)[nH]c1-c1ccccc1	-28%	-19%	-17%[59 µM]	.	22%	.
CCC(C)NC(=O)C1CCN(S(=O)(=O)c2cc([N+](=O)[O-])ccc2Cl)CC1 (stereo unspecified)	-11%	-2%	-23%	-7%	17%	9%
Cc1cnc(C(=O)OCc2csc(CC(=O)Nc3ccccc3C)n2)cn1	-9%	-2%	.	1%	22%	2%
O=C(Nc1cccc(C(F)(F)F)c1)N1CCN(C(=O)Nc2cccc(C(F)(F)F)c2)CC1	-2%	-5%	9%[59 µM]	-5%	19%	2%
COCCN(CCOC)S(=O)(=O)c1ccc(C(=O)Nc2nnc(C3CC3)o2)cc1	10µM*	32µM*	10%[12.7 µM]	-4%	26%	-26%
CCCN1C(=O)c2[nH]nc(-c3ccccc3O)c2C1c1ccc(OCc2ccccc2)c(OCC)c1 (stereo unspecified)	-3%	-14%	18%[59 µM]	.	63%	.
SMILES	JMJD2A Tudor inh	BAZ2B inh	G9a block	PLK1 PBD inh	HP1b chromo inh	Sfp PPTase inh
CCOC(=O)C(=O)N/N=C(/c1ccccc1)c1ccc(OC)cc1	-15%	-11%	8%	-10%	15%	22%
Cc1ccccc1N1CCN(C(=S)c2ccc([N+](=O)[O-])cc2)CC1	?	?	13µM*	17µM*	?	?
CCOc1ccc(-c2cnc(NCc3cccc4ccccc34)n2CCOC)cc1	14µM*	40µM*	.	-14%	?	56µM*
COC(=O)CC1[C@@]2(C)C[C@]34OC5(C)OC6(C7CC(=O)OC(c8ccoc8)[C@]7(C)CCC6(O5)[C@]13C)C(OC(C)=O)[C@]4(OC(C)=O)C2OC(C)=O (stereo partly specified)	.	.	.	.	.	11%
COc1ccc(NC(=O)CN2C(=O)/C(=C3\SC(=S)N(C4CCS(=O)(=O)C4)C3=O)c3ccccc32)cc1 (stereo unspecified)	-6%	-20%	.	-7%	?	14µM*
CC(C)Oc1ccc(CN2CCc3nc(Nc4ccc5c(c4)OCCO5)ncc3C2)cc1	32µM*	32µM*	-26%[12.7 µM]	.	-17%	.
CCOC(CNC(=O)c1ccc(N2CCc3ccccc32)c([N+](=O)[O-])c1)OCC	56µM*	40µM*	11µM*	-9%	28µM*	3%
O=C(CCCCCCCC(=O)NNC(=O)Nc1ccccc1)NNC(=O)Nc1ccccc1	79µM*	79µM*	-48%[59 µM]	-13%	4%	7%
CCOc1ccccc1C1N(c2ccc(F)cc2)C(=O)C2CCCN21 (stereo unspecified)	7%	8%	13%[12.7 µM]	-8%	27%	6%
CCOc1ccc2nc(N(CCCN(C)C)C(=O)c3ccc(S(=O)(=O)N4CCCC4)cc3)sc2c1	-8%	?	?	-22%	8%	-15%
C[C@H]1CN([C@@H](C)CO)C(=O)c2cc(Br)cnc2O[C@@H]1CN(C)C(=O)Nc1ccc(C(F)(F)F)cc1	.	.	.	-3%	.	.
COc1cccc(NC(=O)CN(C)C(=O)C(CCSC)NC(=O)c2ccco2)c1 (stereo unspecified)	-20%	-5%	15%[12.7 µM]	-5%	18%	.
O=C(COc1ccc2c(c1)OCO2)Nc1nccs1	-17%	-17%	8%	-22%	-2%	16%
Cc1cccc(CS(=O)(=O)Cc2ccc(C(=O)NC(C)c3ccccc3)o2)c1 (stereo unspecified)	-6%	-12%	8%[59 µM]	-13%	74%	9%
CCc1ccc(CNC(=O)Cn2nc(C)n3c(cc4cc(C)ccc43)c2=O)cc1	-16%	3%	9%[59 µM]	.	15%	.
Cn1nnc2c(N3CCN(c4ccc(F)cc4)CC3)ncnc21	40µM*	-13%	-27%[59 µM]	.	12%	.
N#Cc1ccc(C=NN2CCCCCC2)cc1	35µM*	.	.	-12%	?	.
Cc1ccc(/C=c2\sc3n(c2=O)CN(c2cccc(Br)c2)CN=3)o1	?	?	?	-13%	-7%	20µM*
CCOC(=O)c1c(CC(C)C)csc1NC(=O)COC(=O)c1cnc(C)cn1	.	.	.	-8%	.	.

From PubChem BioAssay
